A number with no mark means an inactive call.
Key:
Test in all cases: log2 ratio of Biotin-Ahx-Ub-VS probe labelling (compound/DMSO); higher = less target engagement, active = hit call of the paper (q ≤ 0.05, log2 ratio ≤ -1)
Settings in all cases: treatment time: 3 h
[1] = compound: CN(Cc1cccc(Br)c1)C(=O)CCl
How it was run: (§1)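 HEK293T lysate (495 µg per sample, in Tris/CHAPS/IGEPAL buffer with protease inhibitors) was treated in triplicate with compound at 50 or 200 µM or with DMSO for 3 h. It was then treated with Biotin-Ahx-Ub-VS (0.5 µM final) for 1 h. Labelled DUBs were NeutrAvidin-enriched, digested with LysC and trypsin, and run by diaPASEF LC-MS/MS. Median-normalised label-free quantities gave average log2 ratios compound/DMSO by unpaired t-test, using proteins with ≥2 unique peptides.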

[2] = compound: CN(Cc1ccccc1)C(=O)CCl
How it was run: as §1

[3] = compound: COc1ccc(CN(C)C(=O)CCl)cc1
How it was run: as §1

[4] = compound: COc1cccc(CN(CCCc2ccccc2)C(=O)CCl)c1
How it was run: as §1

[5] = compound: ClCC(=O)N1CCc2cc(Cl)c(Cl)cc2C1
How it was run: as §1

[6] = compound: ClCC(=O)N1CCc2nc(ncc2C1)-c1ccccc1
How it was run: as §1

[7] = compound: ClCC(=O)N1CCc2nocc2C1
How it was run: as §1

[8] = compound: ClCC(=O)N1CCc2scc(Br)c2C1
How it was run: as §1

[9] = compound: ClCC(=O)NC(C1CCCC1)c1cccs1
How it was run: as §1

[10] = compound: ClCC(=O)NC1CCCc2ccccc12
How it was run: as §1

[11] = compound: ClCC(=O)NC1CCOc2ccc(Cl)cc12
How it was run: as §1

[12] = compound: ClCC(=O)NC1CCSc2ccccc12
How it was run: as §1

[13] = compound: ClCC(=O)N[C@H]1CCCc2ccccc12
How it was run: as §1

[14] = compound: Fc1ccc(N2CCN(c3nc4c(CN(C(CCl)=O)CC4)cn3)CC2)cc1.Cl.Cl
How it was run: as §1

Sequence of UniProt Q9Y5T5 (Q9Y5T5 whole entry, looked up): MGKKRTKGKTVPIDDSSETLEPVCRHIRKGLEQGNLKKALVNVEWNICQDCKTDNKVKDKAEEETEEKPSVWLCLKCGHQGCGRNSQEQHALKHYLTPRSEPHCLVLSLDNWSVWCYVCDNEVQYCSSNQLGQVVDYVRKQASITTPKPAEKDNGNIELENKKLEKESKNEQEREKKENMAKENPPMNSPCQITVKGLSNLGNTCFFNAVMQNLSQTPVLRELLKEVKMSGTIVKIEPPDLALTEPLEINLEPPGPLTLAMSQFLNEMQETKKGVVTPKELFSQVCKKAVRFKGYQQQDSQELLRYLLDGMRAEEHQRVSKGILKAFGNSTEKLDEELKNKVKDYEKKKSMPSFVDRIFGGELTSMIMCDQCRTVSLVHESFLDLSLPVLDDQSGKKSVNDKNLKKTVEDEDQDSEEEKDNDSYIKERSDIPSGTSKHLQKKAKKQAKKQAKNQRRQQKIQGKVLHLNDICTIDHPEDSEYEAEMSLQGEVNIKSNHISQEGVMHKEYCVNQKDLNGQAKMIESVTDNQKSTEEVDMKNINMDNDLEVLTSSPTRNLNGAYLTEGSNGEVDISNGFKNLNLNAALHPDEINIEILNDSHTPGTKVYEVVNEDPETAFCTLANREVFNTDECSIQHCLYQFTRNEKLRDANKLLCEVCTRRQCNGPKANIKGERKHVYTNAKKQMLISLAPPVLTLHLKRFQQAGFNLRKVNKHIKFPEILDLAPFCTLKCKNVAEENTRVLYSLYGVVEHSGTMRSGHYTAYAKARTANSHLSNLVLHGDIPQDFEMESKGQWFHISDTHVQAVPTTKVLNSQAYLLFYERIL
Sequence of UniProt Q70CQ2 (Q70CQ2 whole entry): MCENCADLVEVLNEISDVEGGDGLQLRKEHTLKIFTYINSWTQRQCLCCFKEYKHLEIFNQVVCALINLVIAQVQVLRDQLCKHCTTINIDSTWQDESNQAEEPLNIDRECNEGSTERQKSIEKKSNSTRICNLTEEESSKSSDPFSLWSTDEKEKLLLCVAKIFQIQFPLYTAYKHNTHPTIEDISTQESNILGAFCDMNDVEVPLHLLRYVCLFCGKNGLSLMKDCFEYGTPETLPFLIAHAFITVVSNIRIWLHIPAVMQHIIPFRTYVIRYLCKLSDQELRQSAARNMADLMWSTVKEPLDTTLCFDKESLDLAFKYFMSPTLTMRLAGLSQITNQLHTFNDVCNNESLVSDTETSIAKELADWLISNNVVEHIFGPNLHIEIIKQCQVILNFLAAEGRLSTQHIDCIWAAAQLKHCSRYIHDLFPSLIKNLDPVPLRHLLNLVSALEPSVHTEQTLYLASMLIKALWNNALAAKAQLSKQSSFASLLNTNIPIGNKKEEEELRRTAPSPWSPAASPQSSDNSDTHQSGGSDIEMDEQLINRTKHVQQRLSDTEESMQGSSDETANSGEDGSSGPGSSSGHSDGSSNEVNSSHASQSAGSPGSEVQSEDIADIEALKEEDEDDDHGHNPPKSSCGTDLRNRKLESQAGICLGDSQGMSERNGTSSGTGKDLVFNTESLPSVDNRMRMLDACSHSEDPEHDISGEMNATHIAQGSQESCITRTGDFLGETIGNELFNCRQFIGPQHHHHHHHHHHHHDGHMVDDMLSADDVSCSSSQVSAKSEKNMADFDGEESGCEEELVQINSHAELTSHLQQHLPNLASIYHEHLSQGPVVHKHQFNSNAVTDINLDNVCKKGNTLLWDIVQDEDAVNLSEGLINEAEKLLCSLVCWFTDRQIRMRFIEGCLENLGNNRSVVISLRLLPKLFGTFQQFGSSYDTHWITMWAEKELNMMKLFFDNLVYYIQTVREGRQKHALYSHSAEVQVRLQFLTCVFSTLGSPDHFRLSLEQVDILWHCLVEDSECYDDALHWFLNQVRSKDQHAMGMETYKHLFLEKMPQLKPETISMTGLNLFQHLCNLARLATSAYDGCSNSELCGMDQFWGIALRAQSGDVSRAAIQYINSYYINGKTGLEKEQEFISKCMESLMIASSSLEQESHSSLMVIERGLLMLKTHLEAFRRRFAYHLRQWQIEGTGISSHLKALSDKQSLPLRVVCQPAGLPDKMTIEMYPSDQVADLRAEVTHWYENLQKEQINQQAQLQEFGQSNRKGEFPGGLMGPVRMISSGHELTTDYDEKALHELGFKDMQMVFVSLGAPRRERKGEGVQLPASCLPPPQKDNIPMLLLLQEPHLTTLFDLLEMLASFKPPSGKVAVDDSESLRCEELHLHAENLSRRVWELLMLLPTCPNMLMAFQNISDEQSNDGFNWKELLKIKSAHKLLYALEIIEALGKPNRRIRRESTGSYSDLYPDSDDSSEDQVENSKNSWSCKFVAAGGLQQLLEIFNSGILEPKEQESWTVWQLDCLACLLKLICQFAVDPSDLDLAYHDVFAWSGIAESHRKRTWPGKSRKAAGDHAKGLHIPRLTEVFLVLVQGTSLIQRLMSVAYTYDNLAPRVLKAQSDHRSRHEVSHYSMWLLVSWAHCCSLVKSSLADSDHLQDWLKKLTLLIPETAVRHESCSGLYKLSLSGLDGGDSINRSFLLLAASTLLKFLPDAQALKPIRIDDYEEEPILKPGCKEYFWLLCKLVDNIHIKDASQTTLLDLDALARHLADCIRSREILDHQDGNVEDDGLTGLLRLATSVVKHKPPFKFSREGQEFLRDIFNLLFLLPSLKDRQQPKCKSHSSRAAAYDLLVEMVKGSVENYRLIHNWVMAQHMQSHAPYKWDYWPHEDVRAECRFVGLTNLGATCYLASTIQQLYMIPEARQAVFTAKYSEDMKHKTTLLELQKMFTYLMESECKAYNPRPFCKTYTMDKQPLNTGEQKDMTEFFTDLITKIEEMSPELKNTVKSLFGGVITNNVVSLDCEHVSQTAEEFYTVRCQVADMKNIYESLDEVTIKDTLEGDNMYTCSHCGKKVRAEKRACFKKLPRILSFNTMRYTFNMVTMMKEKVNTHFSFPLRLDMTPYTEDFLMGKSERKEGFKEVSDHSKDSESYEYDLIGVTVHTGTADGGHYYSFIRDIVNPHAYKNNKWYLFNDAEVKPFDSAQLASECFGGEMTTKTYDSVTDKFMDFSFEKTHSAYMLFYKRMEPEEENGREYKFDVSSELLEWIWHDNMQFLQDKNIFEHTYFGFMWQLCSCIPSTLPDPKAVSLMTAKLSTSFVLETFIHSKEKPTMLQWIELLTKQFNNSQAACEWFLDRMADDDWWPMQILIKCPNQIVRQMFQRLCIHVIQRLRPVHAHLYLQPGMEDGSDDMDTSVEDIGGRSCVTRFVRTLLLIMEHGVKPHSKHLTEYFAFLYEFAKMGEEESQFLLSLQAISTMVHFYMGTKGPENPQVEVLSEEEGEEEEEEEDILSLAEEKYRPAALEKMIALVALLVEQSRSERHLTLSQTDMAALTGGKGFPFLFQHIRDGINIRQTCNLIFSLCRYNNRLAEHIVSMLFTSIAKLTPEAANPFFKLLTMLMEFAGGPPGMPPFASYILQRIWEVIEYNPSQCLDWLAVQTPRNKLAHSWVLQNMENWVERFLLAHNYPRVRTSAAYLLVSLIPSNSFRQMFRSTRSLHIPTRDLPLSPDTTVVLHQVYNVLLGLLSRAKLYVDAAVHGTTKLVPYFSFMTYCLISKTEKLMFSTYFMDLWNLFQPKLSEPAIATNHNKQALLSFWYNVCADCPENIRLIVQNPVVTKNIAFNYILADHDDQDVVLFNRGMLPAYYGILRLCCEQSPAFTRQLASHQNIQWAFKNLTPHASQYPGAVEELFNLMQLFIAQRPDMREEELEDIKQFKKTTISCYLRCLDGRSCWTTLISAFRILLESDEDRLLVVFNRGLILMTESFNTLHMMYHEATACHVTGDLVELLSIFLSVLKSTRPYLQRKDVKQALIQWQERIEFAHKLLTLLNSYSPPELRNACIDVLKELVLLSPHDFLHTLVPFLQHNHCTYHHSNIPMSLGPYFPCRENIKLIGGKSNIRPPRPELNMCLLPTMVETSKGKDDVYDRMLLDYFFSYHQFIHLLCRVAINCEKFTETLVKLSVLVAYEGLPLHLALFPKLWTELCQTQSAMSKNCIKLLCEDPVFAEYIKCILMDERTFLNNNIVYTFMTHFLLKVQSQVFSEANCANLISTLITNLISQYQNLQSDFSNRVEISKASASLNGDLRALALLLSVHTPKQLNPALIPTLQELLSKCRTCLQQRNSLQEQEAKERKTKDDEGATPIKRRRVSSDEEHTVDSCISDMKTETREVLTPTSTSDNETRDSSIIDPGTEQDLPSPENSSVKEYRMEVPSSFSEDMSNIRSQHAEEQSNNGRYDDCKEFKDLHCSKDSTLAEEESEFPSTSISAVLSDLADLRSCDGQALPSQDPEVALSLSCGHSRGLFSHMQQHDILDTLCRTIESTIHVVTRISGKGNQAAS
Sequence of UniProt P15374 (P15374 whole entry): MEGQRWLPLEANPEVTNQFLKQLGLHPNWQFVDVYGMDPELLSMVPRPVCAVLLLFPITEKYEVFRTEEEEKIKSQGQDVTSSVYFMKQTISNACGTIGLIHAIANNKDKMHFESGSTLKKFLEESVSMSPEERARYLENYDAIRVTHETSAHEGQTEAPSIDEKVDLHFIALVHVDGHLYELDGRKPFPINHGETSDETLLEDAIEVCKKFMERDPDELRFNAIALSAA

Target	log2 ratio of Biotin-Ahx-Ub-VS probe labelling ([1]; compound concentration: 50uM)	log2 ratio of Biotin-Ahx-Ub-VS probe labelling ([1]; compound concentration: 200uM)	log2 ratio of Biotin-Ahx-Ub-VS probe labelling ([2]; compound concentration: 50uM)	log2 ratio of Biotin-Ahx-Ub-VS probe labelling ([2]; compound concentration: 200uM)	log2 ratio of Biotin-Ahx-Ub-VS probe labelling ([3]; compound concentration: 50uM)	log2 ratio of Biotin-Ahx-Ub-VS probe labelling ([3]; compound concentration: 200uM)	log2 ratio of Biotin-Ahx-Ub-VS probe labelling ([4]; compound concentration: 50uM)	log2 ratio of Biotin-Ahx-Ub-VS probe labelling ([4]; compound concentration: 200uM)	log2 ratio of Biotin-Ahx-Ub-VS probe labelling ([5]; compound concentration: 50uM)	log2 ratio of Biotin-Ahx-Ub-VS probe labelling ([5]; compound concentration: 200uM)	log2 ratio of Biotin-Ahx-Ub-VS probe labelling ([6]; compound concentration: 50uM)	log2 ratio of Biotin-Ahx-Ub-VS probe labelling ([6]; compound concentration: 200uM)	log2 ratio of Biotin-Ahx-Ub-VS probe labelling ([7]; compound concentration: 50uM)	log2 ratio of Biotin-Ahx-Ub-VS probe labelling ([7]; compound concentration: 200uM)	log2 ratio of Biotin-Ahx-Ub-VS probe labelling ([8]; compound concentration: 50uM)	log2 ratio of Biotin-Ahx-Ub-VS probe labelling ([8]; compound concentration: 200uM)	log2 ratio of Biotin-Ahx-Ub-VS probe labelling ([9]; compound concentration: 50uM)	log2 ratio of Biotin-Ahx-Ub-VS probe labelling ([9]; compound concentration: 200uM)	log2 ratio of Biotin-Ahx-Ub-VS probe labelling ([10]; compound concentration: 50uM)	log2 ratio of Biotin-Ahx-Ub-VS probe labelling ([10]; compound concentration: 200uM)	log2 ratio of Biotin-Ahx-Ub-VS probe labelling ([11]; compound concentration: 50uM)	log2 ratio of Biotin-Ahx-Ub-VS probe labelling ([11]; compound concentration: 200uM)	log2 ratio of Biotin-Ahx-Ub-VS probe labelling ([12]; compound concentration: 50uM)	log2 ratio of Biotin-Ahx-Ub-VS probe labelling ([12]; compound concentration: 200uM)	log2 ratio of Biotin-Ahx-Ub-VS probe labelling ([13]; compound concentration: 50uM)	log2 ratio of Biotin-Ahx-Ub-VS probe labelling ([13]; compound concentration: 200uM)	log2 ratio of Biotin-Ahx-Ub-VS probe labelling ([14]; compound concentration: 50uM)	log2 ratio of Biotin-Ahx-Ub-VS probe labelling ([14]; compound concentration: 200uM)
UCHL3 (UniProt P15374)	-0.149	-0.181	-0.409	-0.314	-0.297	-0.108	-0.15	-0.296	-0.0194	-0.59	-0.0966	-0.705	-0.331	-0.399	-1.73 (active)	-4.16 (active)	-0.0539	-0.088	-0.203	0.0177	-0.519	-0.27	-0.0871	-0.294	-0.224	-0.372	-1.23 (active)	-4.19 (active)
USP10 (UniProt Q14694)	-0.146	-0.153	-0.177	0.0371	-0.151	-0.0732	-0.12	0.0548	-0.188	-0.0346	-0.0484	-0.151	-0.2	-0.136	-0.066	0.0425	-0.148	0.0706	-0.107	0.139	-0.314	-0.0917	-0.0829	0.0327	-0.162	0.0178	-0.0782	-0.162
USP34 (UniProt Q70CQ2)	0.504	0.192	0.682	-0.913	0.746	-0.399	-0.287	-0.935	-0.17	-1.47 (active)	0.583	-0.403	0.31	-0.0396	0.689	-0.0731	-0.0579	-0.14	-0.752	-0.268	0.178	0.0865	-0.0836	-0.557	-0.0266	0.046	-0.25	-0.554
USP16 (UniProt Q9Y5T5)	-0.307	-1.27 (active)	-0.434	-0.669	-0.00981	-0.105	-0.312	-0.936	-0.694	-0.189	-0.0935	-1.62 (active)	-0.0383	-0.326	-0.507	0.00388	-0.325	-0.246	-0.384	-0.472	-0.353	-0.626	-0.00515	-0.114	0.221	0.339	-0.277	-0.62
USP7 (UniProt Q93009)	-0.88	-1.84 (active)	-0.517	-1.2 (active)	-0.358	-1.04 (active)	-0.387	-1.22 (active)	-1.57 (active)	-2.52 (active)	-0.461	-1.58 (active)	-0.316	-0.618	-0.698	-2.08 (active)	0.0363	-0.1	-0.0886	-0.205	-0.182	-0.301	0.0569	-0.25	0.0324	-0.432	-0.507	-1.83 (active)
USP48 (UniProt Q86UV5)	-0.101	-0.603	-0.0688	-0.18	-0.0647	-0.237	-0.0292	-0.259	-0.214	-0.0205	-0.173	-0.226	-0.112	-0.324	-0.161	-0.327	-0.234	-0.00963	0.13	0.0439	-0.0252	-0.167	0.207	-0.0233	-0.00252	-0.144	-0.0747	-0.125
